Measured values: PubChem BioAssay (NCI)
About 79,000 compounds went through this panel and 15% of them were active in at least one assay; those are over-represented in the sample as a whole. Cut-off read from the data, not from the text of the source: active = growth inhibition above about 70%; inactive = the rest.

Key:
[1] = NCI Yeast Anticancer Drug Screen. Data for the rad50 strain (AID 155);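 note: 0% = growth of vehicle-only cultures of the same strain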; conditions: S. cerevisiae rad50 strain growth inhibition, stronger effect = higher value; at 50.0 µM unless noted
How it was run: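 Readout: growth inhibition relative to vehicle-treated cultures. Compound exposure was carried out in a genetically defined yeast strain deficient in DNA damage repair.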

[2] = NCI Yeast Anticancer Drug Screen. Data for the mec2-1 strain (AID 157); conditions: S. cerevisiae mec2-1 strain, stronger effect = higher value; at 50.0 µM unless noted
How it was run: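 mec2-1 yeast strain, carrying an alteration in DNA damage repair or cell cycle control, was exposed to compounds; growth inhibition was measured relative to vehicle-treated controls.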

[3] = NCI Yeast Anticancer Drug Screen. Data for the sgs1 mgt1 strain (AID 161);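 note: 0% = growth of cultures given vehicle only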; conditions: S. cerevisiae sgs1 mgt1 strain, stronger effect = higher value; at 50.0 µM unless noted
How it was run: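 Growth of a repair-deficient yeast mutant was monitored after compound treatment and expressed as inhibition relative to vehicle-treated cultures.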

[4] = NCI Yeast Anticancer Drug Screen. Data for the cln2 rad14 strain (AID 165);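 note: 0% = growth equal to vehicle treated cultures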; conditions: S. cerevisiae cln2 rad14 strain, stronger effect = higher value; at 50.0 µM unless noted
How it was run: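 Yeast carrying cln2 and rad14 alterations (cell cycle control and DNA damage repair) were exposed to compounds. Growth inhibition was measured against vehicle-treated controls.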

[5] = NCI Yeast Anticancer Drug Screen. Data for the bub3 strain (AID 167); conditions: S. cerevisiae bub3 mutant strain, stronger effect = higher value; at 50.0 µM unless noted
How it was run: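 Readout: yeast growth inhibition, expressed relative to vehicle-only wells. The test organism is a mutant strain from a panel with lesions in DNA repair or checkpoint genes.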

[6] = NCI Yeast Anticancer Drug Screen. Data for the mlh1 rad18 strain (AID 175); conditions: S. cerevisiae mlh1 rad18 strain growth inhibition, stronger effect = higher value; at 50.0 µM unless noted
How it was run: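 Growth inhibition of the yeast strain was measured after compound exposure and expressed relative to vehicle-treated controls. The strain carries defined defects in DNA damage repair.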

Measured: growth inhibition

CN(C)c1ccc(/C=N/Nc2nc3ccccc3c(=O)n2-c2ccccc2)cc1
inactive: [1] -3.05% | [2] -16.1% | [3] 6.55% | [4] 17.9% | [5] 26.1% | [6] -3.7%

O=C(O)COc1ccc(F)cc1F
inactive: [1] -22.5% | [2] -3.05% | [3] 1.65% | [4] -31.4% | [5] 0.95% | [6] -16.4%

O=C(O)c1ccc(NCO)cc1
inactive: [1] 7.05% | [2] 5.15% | [3] -13.2% | [4] 33.7% | [5] 4.3% | [6] 7.85%

O=C1OC(OC2CCCCC2)(c2ccccc2)c2ccccc21 (centres undefined)
inactive: [1] -25.1% | [2] -7.75% | [3] -0.15% | [4] -23.5% | [5] -1.65% | [6] -5.55%

N#CNC(N)=NCCO
inactive: [1] -22.2% | [2] -2.25% | [3] -36.9% | [4] -12% | [5] -28.5% | [6] -20.6%

O=C(Cc1ccccc1)SC(=O)Cc1ccccc1
inactive: [1] -0.05% | [2] 28.8% | [3] 18.6% | [4] -8.9% | [5] 39.4% | [6] 10%

Oc1ccc(Br)cc1/C=N/c1nc2ccccc2s1.Oc1ccc(Br)cc1/C=N/c1nc2ccccc2s1.[Cu]
inactive: [1] 38% | [2] 40.9% | [3] 0.05% | [4] 15.3% | [5] -0.25% | [6] 43.5%

COC(=O)c1ccccc1-c1ccccc1C(=O)O
inactive: [1] 1.2% | [2] -3.35% | [3] -5.45% | [4] -13.8% | [5] 8.3% | [6] -1.7%

Fc1ccc(/C=C2/c3cc(Cl)ccc3-c3c(Cl)cc(Cl)cc32)cc1
inactive: [1] 44.6% | [2] 3.25% | [3] 15.7% | [4] -5.1% | [5] -3.5% | [6] 5.5%

O=C(O)[C@H](Cc1ccccc1)N1C(=O)N[C@@H](Cc2ccccc2)C1=O
inactive: [1] -21.6% | [2] -1.7% | [3] 4.75% | [4] 2.35% | [5] 3.6% | [6] -2.7%

Cc1c(=O)n(C)c2ccccc2[n+]1[O-]
inactive: [1] 7.9% | [2] 16.1% | [3] 11.7% | [4] -8.65% | [5] 7.1% | [6] 7.65%

CCCCCCCNC(=O)C(C)Br (centres undefined)
inactive: [1] 17.6% | [2] 26.6% | [3] 16.6% | [4] -41.9% | [5] 19.7% | [6] 22.1%

CCN(CC)CCNC(=O)c1ccc(I)cc1
inactive: [1] -43.4% | [2] -14.8% | [3] -0.9% | [4] -25.6% | [5] -4.35% | [6] -30.9%

COc1ccc(CCNS(=O)(=O)c2c(C)c(C)c(C)c(C)c2C)cc1OC
inactive: [1] -2.2% | [2] -20.6% | [3] 5.1% | [4] 21.1% | [5] 21.2% | [6] 6.8%

O=[N+]([O-])c1ccc(NN=C2CCCCC2)c([N+](=O)[O-])c1
inactive: [1] 9.1% | [2] -18.2% | [3] 1.8% | [4] -39.6% | [5] 2.7% | [6] 30.6%

CC(=O)OCC(OC(C)=O)C(OC(C)=O)C(OC(C)=O)C(OC(C)=O)C(=O)NC1CCc2ccccc2C1 (centres undefined)
inactive: [1] 24.8% | [2] 2.6% | [3] 13.6% | [4] 30.4% | [5] 0.25% | [6] 21.9%

CN(/C(=N/C(=S)NCc1ccccc1)SCc1ccccc1)c1ccccc1
inactive: [1] 38% | [2] 29.6% | [3] 35.6% | [4] 9.45% | [5] 38.1% | [6] 58%

Cc1[nH]c2c(C)ccc(C)c2c(=O)c1Br
inactive: [1] -1.65% | [2] 10% | [3] -1% | [4] -16.7% | [5] -1.7% | [6] 3.2%

Brc1ccccc1C#Cc1ccccc1Br
inactive: [1] 0.7% | [2] -4.6% | [3] 16.3% | [4] -1.25% | [5] 10.1% | [6] 19.1%

CCOC(=O)c1c(C)[nH]c(C=O)c1C
inactive: [1] 5.65% | [2] 9.3% | [3] 0.25% | [4] 16.7% | [5] -0.25% | [6] 4.4%

CC1CC(=O)CC(C)(C)N1 (centres undefined)
inactive: [1] -9.4% | [2] -9% | [3] 3.2% | [4] -2.4% | [5] 5.85% | [6] -7.25%

C/C(=N\NC(N)=O)c1ccc(Br)c2ccccc12
inactive: [1] -19.1% | [2] 12.9% | [3] -3.35% | [4] 4.05% | [5] 1.05% | [6] -1.2%

Cc1cccc(C2=N/C(=C\c3ccc(N(C)C)cc3)C(=O)O2)c1
inactive: [1] 20.2% | [2] 6% | [3] 7.7% | [4] 18.2% | [5] 3.05% | [6] -6.1%

O=C(Nc1cccc2ccccc12)c1ccc(Cl)cc1Cl
inactive: [1] 4.15% | [2] 14.9% | [3] 21.5% | [4] 1.35% | [5] 8.55% | [6] 4.65%

O=C(Oc1cc2c(cc1Br)OCO2)c1cccc2ccccc12
inactive: [1] 0.85% | [2] -30.3% | [3] 9.8% | [4] -48.7% | [5] 6.95% | [6] -27.2%

CSc1nc(N)cc(=O)n1C
inactive: [1] -16.1% | [2] -11.2% | [3] -23.9% | [4] -53.1% | [5] -9.05% | [6] 14.2%

C=C(C)C1CCC2(C)CCC(=O)C(C)=C2C1 (centres undefined)
inactive: [1] 3.15% | [2] 1.35% | [3] -5.75% | [4] -19.7% | [5] -6.1% | [6] -4.15%

CCCCCCCCCC(OCC)OCC
inactive: [1] -25.1% | [2] -15.2% | [3] -11.6% | [4] -6.35% | [5] -31.4% | [6] -25.6%

CC(C)(O)C1CC(=O)C(C)(C2C(O)CC3(C)C4CC=C5C(CCC(O)C5(C)C)C4(C)C(=O)CC23C)O1 (centres undefined)
inactive: [1] 65% | [2] 63% | [3] 45% | [4] 42.9% | [5] 56.1% | [6] 47.6%

O=C(CCS(=O)(=O)CCC(=O)c1ccc2ccccc2c1)c1ccc2ccccc2c1
inactive: [1] -66.8% | [2] -13.2% | [3] -2.4% | [4] -35.3% | [5] 0.25% | [6] -52.5%

Cc1cc(S(=O)(=O)Nc2nc(N)nc(N3N=CCC3C)n2)c(SCC(=O)O)cc1Cl (centres undefined)
inactive: [1] -16% | [2] 6.25% | [3] 4.7% | [4] -7% | [5] -1.55% | [6] 2.1%

CCCCCCCOC(=O)CO
inactive: [1] 22.4% | [2] 6.65% | [3] 16.2% | [4] 16.9% | [5] 1.95% | [6] 19.4%

COc1cc2cnc3c4cc(OCc5ccccc5)ccc4ccc3c2cc1OC
inactive: [1] -10.1% | [2] 3.2% | [3] -1% | [4] 25.3% | [5] 14.2% | [6] -0.25%

N/C1=C/C(=O)NC(=O)c2c(c3ccccc3oc2=O)C1
inactive: [1] -5.7% | [2] 0.9% | [3] 8.5% | [4] 5% | [5] 7.3% | [6] -29.6%

[N-]=[N+]=Nc1c(C=O)c(=O)n2c3c(cccc13)CCC2
inactive: [1] 17.2% | [2] 32% | [3] 29.2% | [4] 31.2% | [5] 27.7% | [6] 61%

COc1cc([C@@H]2c3cc4c(cc3[C@H](OC3OC5COC(c6ccco6)OC5C(O)C3O)C3COC(=O)[C@@H]32)OCO4)cc(OC)c1OC (some centres undefined)
inactive: [1] 7.25% | [2] 18.8% | [3] 7.6% | [4] 17.9% | [5] 0.2% | [6] -42%

CC1(C)OC(CCl)C2OC(C)(C)OC(CCl)C2O1 (centres undefined)
inactive: [1] 11.1% | [2] 9.3% | [3] -7.35% | [4] 3.85% | [5] -4.95% | [6] 2.75%

CCOC(=O)c1c(-c2ccc([N+](=O)[O-])cc2)c(C=O)n(-c2ccccc2)c1C
inactive: [1] 4.2% | [2] -5.45% | [3] -0.55% | [4] -21.8% | [5] 36.9% | [6] 6.7%

CCc1ccc(NC(=O)c2ccccc2)cc1CC
inactive: [1] -11.3% | [2] -11% | [3] -2.5% | [4] -97.3% | [5] -4.05% | [6] -19.1%
